KKLEB cytotox = cytotoxicity in KKLEB CF airway cells, primary screen, cytotoxicity control for CF NF-kB inhibitor project, cell-based, uHTS, fluorescence assay plates; KKLEB CF airway cells viability, ATPlite luminescence, overnight; active compounds read low; cells stimulated with P. aeruginosa culture filtrate; activity change (cytotoxicity), % at 5 µM; 360,000 compounds, 0.36% hits;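 active = corrected activity change at or below -50% at 5 µM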
TRPM1 prom inh = inhibitors of MITF-dependent TRPM1 promoter reporter, primary screen, cell-based, SK-MEL-5, single point, luciferase. SK-MEL-5 TRPM1 promoter luciferase, 24 h. inhibition, % at 12.5 µM. 330,000 compounds, 0.83% hits. AID 488899, 2010;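 active = mean inhibition across replicates of 60% or more, whatever share of single replicates reaches that level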
CF NFkB block = inhibitors of PAF-induced NF-kB signaling, primary screen, cell-based, GFP fluorescence, uHTS | KKLEB NF-kB-GFP reporter, GFP fluorescence overnight | inhibition, % at 5 µM | 360,000 compounds, 0.86% hits;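 active = at least 50% inhibition at 5 µM, scaled per plate between neutral and stimulator controls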;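 also: PAF is a Pseudomonas aeruginosa culture filtrate used as stimulus; plate controls were PAF-stimulated DMSO wells for no effect and unstimulated DMSO wells for full effect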
Shn3 3UTR inh = reduction of Shn3 3'UTR firefly luciferase signal, primary screen, Schnurri-3 inhibitor project, cell-based, Clone20 osteoblasts, set 2; 360,000 compounds, 0.52% hits; inhibition, % at 12.5 µM; Clone20 osteoblast Shn3 3'UTR firefly luciferase, 24 h; AID 588674, 2011;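 active = mean inhibition of at least 75% with every replicate also reaching 75%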;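 also: 0% = median of neutral control wells and 100% = pilot-screen positive control compound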
Peg3 promoter = Peg3 promoter-driven luciferase inhibitors, primary screen, cell-based, HeLa, luciferase luminescence | inhibition, % at 20 µM | 360,000 compounds, 1.7% hits | HeLa PEG-Prom luciferase reporter, overnight;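 active = inhibition of at least 50% at 20 µM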
HIF-2a block = HIF-2a reporter inhibitors, primary screen, luminescence, 786-0 RCC cells; 786-0 RCC cells HIF-2a reporter, luciferase luminescence, overnight; inhibition, % at 18.8 µM; 360,000 compounds, 0.72% hits; AID 624352, 2012;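 active = inhibition of the luminescence signal of 40% or more relative to plate controls, in a single-dose primary screen at 18.75 µM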
An asterisk follows results filed as active; x = no result shown; ! = a repeat was not active. Rows were chosen to be rich in hits. Some 2.7% of all compounds tested hit in one or more screens of this group.

SMILES	KKLEB cytotox	TRPM1 prom inh	CF NFkB block	Shn3 3UTR inh	Peg3 promoter	HIF-2a block
COc1cc(S(=O)(=O)N2CCOCC2)cc(C(=O)OCC(=O)NCc2ccco2)c1OC	1	-3	6	-1	24	12
CSCC[C@H](NS(=O)(=O)c1ccc(C)cc1)C(=O)N1CCC(C(=O)N[C@H](C(=O)O)c2ccccc2)CC1	0	x	-28	5	-5	17
Cc1ccc(O)c(Nc2c3ccccc3nc3ccccc23)c1	-10	-1	-25	4	61*	10
Cc1onc(-c2ccccc2)c1-c1csc(N/N=C/c2ccccc2Cl)n1	-8	-2	-1	4	16	8
Cc1cc(C)c(NC(=O)c2cccc(NC(=O)c3ccco3)c2)c(C)c1	19	-7	-17	16	73*	18
COc1cc([C@@H]2c3cc4c(cc3[C@@H](O)[C@H]3COC(=O)[C@H]23)OCO4)cc(OC)c1O[Si](C)(C)C(C)(C)C	5	25	24	5	39	3
COc1ccccc1N(CC(=O)NCCSCc1ccc(Cl)cc1)S(C)(=O)=O	5	-12	-10	6	27	17
COc1ccc(C(CCN(Cc2ccc(OC)c(OC)c2)C(C)=O)c2ccccc2)cc1 (configuration not stated)	-10	5	6	-10	16	17
COC(=O)c1cccc(NC(=O)CCc2c(C)noc2C)c1	9	2	-22	4	4	4
CC1(C)NC(=O)N(CCC(=O)Nc2ccc(C(C)(C)C)cc2)C1=O	14	x	0	4	4	4
COc1ccc(-c2cc(C(=O)Nc3sc4c(c3C#N)CCCC4)c3ccccc3n2)cc1	5	16	2	-10	11	-24
Nc1nc2n[nH]nc2c(=O)[nH]1	8	65*	-10	25	13	5
C#CC[N+](C)(C)CCCCCCCCCC	-33	12	52*	43	34	24
CCOc1ccccc1N(CC(=O)Nc1ccccc1F)S(=O)(=O)c1ccccc1	19	1	23	7	38	22
COc1cc(NC(=O)c2ccc([N+](=O)[O-])o2)ccc1NC(=O)c1cccs1	-3	87*	-29	71	59*	-14
CC1CC(=O)c2c(cc3c(-c4c(O)cc(O)c5c(O)c6c(cc45)OC(C)CC6=O)c(O)cc(O)c3c2O)O1 (configuration not stated)	-49	79*	53*	76	105*	91*
Cc1cccc(OCCN2CSC(=S)N(C)C2)c1	-2	21	-5	-3	57*	13
CC(C)(C)OC(=O)NCCCCCNC(=O)c1[nH]cnc1C(=O)N[C@@H](Cc1ccccc1)C(=O)OCc1ccccc1	-1	8	-5	-9	59*	18
O=C(Nc1ccc(-c2nc3ccc(NC(=O)c4cccs4)cc3[nH]2)cc1)c1cccs1	-8	79*	7	78	66*	15
Cc1ccc(NC(=O)c2cnccn2)cc1C	1	-48	19	-69	-248	-245
CC[C@H](C)Cc1cn([C@@H](CCCN=C(NC(=O)OC(C)(C)C)NC(=O)OC(C)(C)C)C(=O)NCCCCCCCCCCC(=O)N2CCN(C(=O)OC(C)(C)C)CC2)nn1	-2	16	11	29	54*	1
COC(=O)C1CCN(C(=O)c2oc3c(Cl)cc(C)cc3c2C)CC1	-9	-38	8	-118	-381	-176
Cc1ccc2occ(/C=N/NC(N)=S)c(=O)c2c1	13	-2	-33	-21	-52	-30
Cc1c(C(=O)N2CCN(c3ccccn3)CC2)sc2ncnc(N3CCOCC3)c12	-8	17	4	27	7	7
CCC(NC(=O)Nc1nnc(C(F)(F)F)s1)(C(F)(F)F)C(F)(F)F	-51*	47	58*	83	33	27
SMILES	KKLEB cytotox	TRPM1 prom inh	CF NFkB block	Shn3 3UTR inh	Peg3 promoter	HIF-2a block
N/C(=N\OC(=O)c1ccc2ccccc2c1)c1ccccc1Cl	-9	-76	37	-89	81*	-300
S=C(NCCC(c1ccccc1)c1ccccc1)Nc1ccc(Cl)cc1	-2	5	7	-3	55*	-35
O=C(OCCOc1ccc(Cl)cc1)c1cc(S(=O)(=O)N2CCCCC2)ccc1N1CCOCC1	-10	21	19	90*	1	15
CCCCn1c(N)c(N(CCC(C)C)C(=O)COC(=O)c2ccc3ccccc3c2)c(=O)[nH]c1=O	-30	4	32	17	30	5
COc1ccc(Cl)cc1NC(=S)NCCC(c1ccccc1)c1ccccc1	8	-1	-7	15	32	18
COc1ccccc1OCC(=O)NCCSCc1ccc(Cl)cc1	-5	-11	0	1	77*	7
CC1COCC(C)N1C1=C(Cl)C(=O)c2ccccc2C1=O (configuration not stated)	-4	96*	44	96*	100*	-2
CCCC(=O)Nc1cc(C(=O)N(C)CC(OC)OC)ccc1S(=O)(=O)c1ccc(C)cc1	3	4	-1	-4	9	22
CCCCN1CC(COCc2ccccc2)Oc2cccc(Oc3ccc(C)cc3)c2S1(=O)=O (configuration not stated)	-22	-3	16	87*	4	8
CCCCCCCCCCCCCCCC[n+]1cccc(C(=O)N(CC)CC)c1	-93*!	18	91*!	76	105*	46*
COc1cccc(CNC(=O)COC(=O)c2ccc(Cl)s2)c1	29	3	-13	6	9	7
C/C(=C\c1ccc(N)cc1)c1nc2ccccc2[nH]1	-8	-85	-14	-94	-306	-227
NC(Cc1ccc(F)cc1)c1csc(Nc2ccc(C(F)(F)F)cn2)n1 (configuration not stated)	-10	x	35	19	95*	7
CCOC(=O)C1CCN(C(=O)Nc2ccc3nccnc3c2)CC1	1	1	-5	6	-1	-26
CCCCCCCCCn1c2c(c(=N)c3c1CCC3)CCCC2	-56*	92*	46	92*	104*	27
CCCC(=O)N1CCN(c2ccc(NC(=O)c3ccc(N4CCCC4)c([N+](=O)[O-])c3)cc2Cl)CC1	-8	6	2	60	11	-6
COc1ccc2c(Cl)c(C(=O)N/N=C/c3ccc4c(c3)OCO4)sc2c1	-12	7	22	6	51*	1
Cc1nn(-c2ccccc2)c(C)c1C(=O)OCC(=O)N1c2ccccc2NC(=O)C1(C)C	5	15	2	8	59*	6

Screens from PubChem.
